Experiment [1] is described as follows: Tanguay_ZF_120hpf_NC_legacy: (Legacy) Oregon State University Tanguay Lab 120 Hour Post-fertilization zebrafish Assay for Notochord and Tail Malformation (AID 2283656). Put shortly: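 Binary scoring of notochord distortion by brightfield microscopy; embryos dying were not scored. Wild-type Tropical 5D embryos, chorion removed, exposed singly and statically from 6 to 120 hpf, 28C, sealed, 0.64% DMSO.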

Read-out in experiment [2]: solute carrier (SLC10A1), SLC10A1 (gene 6554)
Description: LTEA_HepaRG_SLC10A1: Life Technologies and Expression Analysis (LTEA) Assay for solute carrier (SLC10A1) using HepaRG (AID 2283657; active = hit-call score of the fitted dose curve at least 0.9, where 1 is the maximum; inactive = score below 0.9). The note with it: mRNA level, 48 h; actives raise or lower the signal. Summed up: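 Cryopreserved HepaRG cells are thawed, plated and cultured 48 h; medium is then switched to serum-free induction medium and chemicals added (8 points, max 100 uM, 0.5% DMSO). After 48 h, RNA is isolated and SLC10A1 quantified by qRT-PCR.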

Read-out in experiment [3]: matrix metalloproteinase-1 (MMP1), MMP1 (gene 4312)
Description: LTEA_HepaRG_MMP1: Life Technologies and Expression Analysis (LTEA) Assay for matrix metalloproteinase-1 (MMP1) using HepaRG (AID 2283658; active = hit-call score of the fitted dose curve at least 0.9, where 1 is the maximum; inactive = score below 0.9). The following applies: mRNA level, 48 h; actives raise or lower the signal. Put shortly:
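HepaRG, ~100,000 cells/well, 48 h pre-culture; serum-free induction medium; test chemical 8 conc (max 100 uM, half-log), duplicate, 48 h; 0.5% DMSO; qRT-PCR MMP1, housekeeping-normalized; gain/loss fit vs DMSO.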

Read-out in experiment [4]: Broad substrate specificity ATP-binding cassette transporter ABCG2 (Homo sapiens) (UniProt Q9UNQ0)
Description: CLD_ABCG2_6hr: CellzDirect (CLD) Gene Expression Assay for ABC Transporter (ABCG2) at 6 hours (AID 2283660). Put shortly: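 ABCG2 mRNA induction measured by qNPA chemiluminescence in human primary hepatocyte cultures, 6 h post-dose. Chemicals tested at several concentrations against a 0.2% DMSO vehicle; positive-direction fit relative to DMSO.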

Read-out in experiment [5]: xenobiotic metabolism (CYP1A1), CYP1A1 (gene 1543)
Description: CLD_CYP1A1_6hr: CellzDirect (CLD) Gene Expression Assay for xenobiotic metabolism (CYP1A1) at 6 hours (AID 2283661). Summed up:
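Read-out 6 h post-dose: qNPA chemiluminescent quantitation of transcript induction against 0.2% DMSO. Cells were cultured primary human hepatocytes from two separate donor preparations; phase-contrast morphology annotated apparent cytotoxicity.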

Read-out in experiment [6]: xenobiotic metabolism (CYP1A2), CYP1A2 (gene 1544)
As to the kind of experiment: CLD_CYP1A2_6hr: CellzDirect (CLD) Gene Expression Assay for xenobiotic metabolism (CYP1A2) at 6 hours (AID 2283663).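 As to AC50: potency is for induction meaning a rise in mRNA above DMSO.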 Summed up:
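mRNA levels quantified by quantitative nuclease protection assay with chemiluminescence, 6 h after dosing human primary hepatocyte cultures (two donors) across several concentrations, vehicle 0.2% DMSO. Induction fitted upward versus DMSO; phase-contrast cytotoxicity annotated.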

Read-out in experiment [7]: alkyl and aryl transferase (GSTA2), GSTA2 (gene 2939)
Description: CLD_GSTA2_6hr: CellzDirect (CLD) Gene Expression Assay for alkyl and aryl transferase (GSTA2) at 6 hours (AID 2283666). Summed up: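 GSTA2 transcript induction at 6 h, quantified by nuclease protection (qNPA) with chemiluminescent detection, in human liver primary hepatocytes exposed to several compound concentrations with 0.2% DMSO as baseline; phase-contrast morphology annotated apparent cytotoxicity.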

Experiment [8] can be described thus: Tanguay_ZF_120hpf_TR_legacy: (Legacy) Oregon State University Tanguay Lab 120 Hour Post-fertilization zebrafish Assay for Touch Response (AID 2283667). Put shortly:
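Readout is presence or absence of touch response in 120 hpf zebrafish larvae, assessed by brightfield observation after continuous static exposure at 28C. Final vehicle was 0.64% (vol/vol) DMSO.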

Read-out in experiment [9]: sulfotransferase (SULT2A), SULT2A1 (gene 6822)
Description: CLD_SULT2A_6hr: CellzDirect (CLD) Gene Expression Assay for sulfotransferase (SULT2A) at 6 hours (AID 2283669).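 Also: hits raise transcript level above the DMSO vehicle baseline.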 Summed up:
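Measured 6 h after dosing, SULT2A1 mRNA in human hepatocyte lysates was quantified by S1 nuclease protection with chemiluminescent detection. Increases fitted against 0.2% DMSO vehicle baseline; phase-contrast cytotoxicity recorded yes/no.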

Read-out in experiment [10]: Cytochrome P450 (CYP24A1_1), CYP24A1 (gene 1591)
As to the kind of experiment: LTEA_HepaRG_CYP24A1_1: Life Technologies and Expression Analysis (LTEA) Assay for Cytochrome P450 (CYP24A1_1) using HepaRG (AID 2283671; active = hit-call score of the fitted dose curve at least 0.9, where 1 is the maximum; inactive = score below 0.9). The following applies: mRNA level, 48 h; actives raise or lower the signal. Summed up:
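Cultures of human HepaRG were treated in duplicate for 48 h (0.5% DMSO vehicle, highest dose 100 uM). CYP24A1 mRNA by qRT-PCR, normalized to ACTB, GAPDH, POLR2A.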

Read-out in experiment [11]: glucuronosyltransferase (UGT1A1), UGT1A1 (gene 54658)
As to the kind of experiment: CLD_UGT1A1_6hr: CellzDirect (CLD) Gene Expression Assay for glucuronosyltransferase (UGT1A1) at 6 hours (AID 2283672). Summed up: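 UGT1A1 mRNA induction, read by quantitative nuclease protection assay, 6 h after dosing primary human hepatocytes (two donors, 0.2% DMSO vehicle). Gain of signal fitted relative to vehicle.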

Read-out in experiment [12]: Cytochrome P450 2B6 (Homo sapiens) (UniProt P20813)
Description: CLD_CYP2B6_6hr: CellzDirect (CLD) Gene Expression Assay for xenobiotic metabolism (CYP2B6) at 6 hours (AID 2283677).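 Also: actives raise CYP2B6 transcript above DMSO baseline so AC50 marks an inducer.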 Put shortly:
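CYP2B6 transcript levels, read by chemiluminescent qNPA, were fitted for increase versus DMSO baseline; cultured human liver hepatocytes from two donor preparations were harvested 6 h after exposure to test chemicals at multiple concentrations.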

Read-out in experiment [13]: ABC Transporter (ABCB1), ABCB1 (gene 5243)
Description: CLD_ABCB1_6hr: CellzDirect (CLD) Gene Expression Assay for ABC Transporter (ABCB1) at 6 hours (AID 2283659).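 Also: hits raise ABCB1 transcript above the DMSO vehicle baseline.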 Summed up: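 ABCB1 transcript measured by quantitative nuclease protection assay, chemiluminescent read-out, 6 h after dosing human hepatocyte cultures (0.2% DMSO vehicle, daily redosing). Activity fitted as increase over DMSO baseline; cytotoxicity flagged by phase-contrast morphology.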

In experiment [14] the test system is Thyroperoxidase (TPO), gene 54314. As to the kind of experiment: CCTE_Simmons_AUR_rTPO: CCTE's Amplex UltraRed Assay for Thyroperoxidase (TPO) Inhibition, Simmons Lab (AID 2283662).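 As to AC50: potency for loss of signal meaning inhibition of peroxidase activity.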 Put shortly:
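Rat thyroid microsomes (5 ug protein) with 25 uM Amplex UltraRed and 300 uM H2O2 in 200 mM phosphate buffer, 30 min at 37C in dark; fluorescence 544/590 nm. Eight concentrations, 5 nM–87.5 uM final, 0.5% DMSO, triplicate biological replicates.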

Experiment [15] is described as follows: CCTE_Simmons_CellTiterGLO_HEK293T: Viability Assessment in CCTE's Assays for Thyroperoxidase (TPO) Inhibition, Simmons Lab (AID 2283665).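 As to AC50: cells exposed to compound for 24 h before readout; actives reduce ATP signal below DMSO vehicle meaning cytotoxicity.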 Put shortly: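 Cells were seeded overnight, then exposed to an eight-point series up to 87.5 uM final for 24 hours. CellTiter-Glo reagent was added and luminescence read after 20 min, giving ATP-based viability versus DMSO.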
In general terms: In ATP-based viability assays light output follows the ATP content of the culture.

Read-out in experiment [16]: organic anion transporter (SLCO1B1), SLCO1B1 (gene 10599)
As to the kind of experiment: CLD_SLCO1B1_6hr: CellzDirect (CLD) Gene Expression Assay for organic anion transporter (SLCO1B1) at 6 hours (AID 2283668).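 Also: active means mRNA induction above DMSO baseline.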 Summed up:
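SLCO1B1 mRNA induction measured 6 h after dosing by quantitative nuclease protection with chemiluminescent read-out, in human primary hepatocyte cultures given chemicals at several concentrations (vehicle 0.2% DMSO). Increase over DMSO baseline fitted; morphology-based cytotoxicity annotated yes/no.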

Experiment [17] is described as follows: CLD_ACTIN_24hr: CellzDirect (CLD) Gene Expression Assay for Baseline Control (Actin) at 24 hours (AID 2283670). Put shortly: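 This 24 h qNPA (S1 nuclease protection, chemiluminescence) actin transcript readout in cultured human liver primary cells serves as baseline control. Signal is fitted upward relative to 0.2% DMSO; chemicals tested at multiple concentrations across two donor preparations.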

Read-out in experiment [18]: ABC Transporter (ABCB11), ABCB11 (gene 8647)
As to the kind of experiment: CLD_ABCB11_6hr: CellzDirect (CLD) Gene Expression Assay for ABC Transporter (ABCB11) at 6 hours (AID 2283675).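 Also: hits raise ABCB11 mRNA level so AC50 marks induction.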 Put shortly:
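Read-out was ABCB11 mRNA gain of signal by quantitative nuclease protection assay, relative to 0.2% DMSO vehicle, 6 h post-dose. Cells were primary human hepatocytes from two donors, treated across multiple concentrations; phase-contrast cytotoxicity noted yes/no.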

Read-out in experiment [19]: xenobiotic metabolism (CYP1A1), CYP1A1 (gene 1543)
Description: CLD_CYP1A1_24hr: CellzDirect (CLD) Gene Expression Assay for xenobiotic metabolism (CYP1A1) at 24 hours (AID 2283673).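 Also: CYP1A1 mRNA level by quantitative nuclease protection with chemiluminescence.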 Summed up:
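Transcript levels were read at 24 h by qNPA chemiluminescence in human liver primary cells. Cells got daily fresh dosing at multiple concentrations (vehicle 0.2% DMSO). Induction fitted upward against DMSO; phase-contrast cytotoxicity annotated.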

Several values for one entry are separate records, joined by “and”; a condition that tells them apart may be missing. Identical values can stand only once. Inconclusive results are not listed. Some compounds were tested as several samples or in several runs, with calls that do not always agree. Activity calls are given as the source filed them. The calls were made as follows, unless noted: active = hit-call score of the fitted dose curve at least 0.9, where 1 is the maximum; inconclusive = response in the unintended direction; inactive = score below 0.9.

Sequence of Broad substrate specificity ATP-binding cassette transporter ABCG2 (Homo sapiens) (Q9UNQ0 whole entry, looked up): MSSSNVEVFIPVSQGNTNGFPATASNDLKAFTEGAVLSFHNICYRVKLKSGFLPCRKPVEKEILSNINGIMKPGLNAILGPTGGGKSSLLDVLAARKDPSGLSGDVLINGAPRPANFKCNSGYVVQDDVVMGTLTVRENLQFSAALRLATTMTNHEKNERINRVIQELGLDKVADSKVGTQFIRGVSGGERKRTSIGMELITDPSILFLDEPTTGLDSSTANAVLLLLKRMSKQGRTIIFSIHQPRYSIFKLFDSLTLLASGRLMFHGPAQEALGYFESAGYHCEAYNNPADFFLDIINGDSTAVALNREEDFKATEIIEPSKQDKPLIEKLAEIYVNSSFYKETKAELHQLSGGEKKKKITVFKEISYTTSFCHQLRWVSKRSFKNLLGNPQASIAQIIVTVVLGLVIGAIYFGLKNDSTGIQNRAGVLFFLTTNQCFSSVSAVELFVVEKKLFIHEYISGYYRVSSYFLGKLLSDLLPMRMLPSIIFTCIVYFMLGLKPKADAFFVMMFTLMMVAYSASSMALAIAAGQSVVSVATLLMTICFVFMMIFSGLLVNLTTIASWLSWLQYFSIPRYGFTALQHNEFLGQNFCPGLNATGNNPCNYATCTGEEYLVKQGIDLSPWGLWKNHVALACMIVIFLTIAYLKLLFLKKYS

One may read the AC50 as the midpoint of the concentration-response curve, whichever way the signal moves. Regarding `CCCCN(CC)c1c([N+](=O)[O-])cc(C(F)(F)F)cc1[N+](=O)[O-]`, the outcome in experiment [1], in experiment [2], in experiment [3], in [4], in [5] and in [6] was inactive. The outcome in experiment [7], in experiment [8], in experiment [9], in [10] and in experiment [11] was inactive. In experiment [12], the concentration at half-maximal activity (AC50) is 2.13 µM (active).
As to `O=c1ccc(=O)[nH][nH]1`, the concentration at half-maximal activity (AC50) in experiment [1] was 41.6 µM (active). Besides, the call in [13], in [4], in [14], in experiment [15], in experiment [7] and in [8] was inactive. The compound was called inactive in experiment [16], in experiment [17], in [11] and in experiment [18].
With `CN(C)[C@@H]1C(=O)C(C(N)=O)=C(O)[C@@]2(O)C(=O)C3=C(O)c4c(O)cccc4[C@@](C)(O)[C@H]3[C@H](O)[C@@H]12`, the compound was classed as inactive in [1], in experiment [4], in [5], in experiment [15], in experiment [7] and in experiment [8]. Moreover, the call in experiment [17] and in [11] was inactive. For the same compound, the AC50 in experiment [14] was 17.5 µM (active) and 10.5 µM (active) and 15.5 µM (active); in experiment [15] it was 5.47 µM (active) and 53.8 µM (active).
As to `C[N+]1(C)CCCCC1`, the compound was classed as inactive in experiment [1], in experiment [4], in experiment [5], in experiment [6], in [7] and in experiment [8]. For the same compound, the compound was called inactive in experiment [17], in [11] and in [18].
For the compound `CN(C)NC(=O)CCC(=O)O`, the compound was classed as inactive in experiment [1], in experiment [13], in [4], in experiment [6], in [8] and in [9]. In addition, the compound was classed as inactive in [17], in [11] and in experiment [18].
`CCCSP(=O)(OCC)Oc1ccc(Br)cc1Cl` (stereo unspecified): the call in experiment [13], in experiment [4], in experiment [8], in [16], in [9] and in experiment [11] was inactive. Further, the AC50 in experiment [14] is 15.6 µM (active); in experiment [15], 41.5 µM (active).
Take `COP(=O)(NC(C)=O)SC` (stereo unspecified): the compound was called inactive in experiment [4], in [15], in [8], in experiment [16], in [9] and in [17]. The outcome in [11] was inactive. Besides, in [14], the concentration at half-maximal activity (AC50) was 31.8 µM (active).
Regarding `CCOP(=S)(OCC)Oc1ccc([N+](=O)[O-])cc1`, the call in [1], in [15], in [7], in [9] and in experiment [11] was inactive. Moreover, the half-maximal activity concentration (AC50) in experiment [14] is 15.5 µM (active); in experiment [6], 2.19 µM (active); in experiment [19], 5.99 µM (active); in experiment [12], 2.58 µM (active).
